We go through 14 compounds from the supplement of paper PMC7411054.

Structures can show the parent of a compound that is named as a salt. Values without a mark were called inactive.

The subject of the assay is A549-TUBA1B-RELA. Briefly: phenotypically active (imaging signature differs from DMSO and reproducible) at any of 0.3-9 uM (binary (1 = active, 0 = inactive)); higher = active. The settings on record: treatment time: 24 h. The method in brief:
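After 24 h at 0.3, 1, 3 or 9 µM, with four wells per treatment, fifteen gene-edited A549, HepG2 and WPMY1 reporter lines carrying BFP, GFP and RFP/FusionRed were imaged live. Each well's live-cell features were expressed relative to solvent control wells. Deviation required ≥3 of 4 wells past the 95th percentile of control Euclidean distances, and reproducibility a median replicate Pearson correlation over the 95th percentile of non-replicates. Phenotypic activity rested on both.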
Turning to `N[C@@H]1C[C@H]1c1ccccc1` [Tranylcypromine hydrochloride], the phenotypically active is 0.
Under `C/C=C1\CN2CC[C@]34c5cc(OC)ccc5N5C(=O)C(O)OC[C@@H]([C@H]53)[C@H]1C[C@H]24` (some centres undefined) [10-Methoxy-o-demethyltsilanine] stands 0; under `Fc1ccccc1C1=NCC(=S)N(CC(F)(F)F)c2ccc(Cl)cc21` [quazepam], 0; under `COc1c2c(cc3c1OCO3)CC[N+](C)=C2` [Cotarnine chloride], 0.
Next, `N[C@H]1C[C@@H]1c1ccccc1` [tranylcypromine]: 0; `O=c1ccc2ccc3occc3c2o1` [Angelicin]: 0; `C[C@]12COC(=O)C[C@@H]1CC[C@@H]1[C@@H]2CC[C@@]2(C)[C@H]1CC[C@]2(C)O` [oxandrolone]: 0.
As for `CC(C)C[C@H](CN)CC(=O)O` [pregabalin], the phenotypically active is 0.
Next, `NC(=S)N/N=C/c1coc2ccccc2c1=O`: 0; `O[C@H]1[C@H](O)[C@@H](O)CN2CC[C@H](O)[C@H]12` [Castanospermine]: 0.
Under `Cc1ccc(-c2nc3ccc(C)cn3c2CC(=O)N(C)C)cc1` [zolpidem] stands 0; under `CN1C(CC(O)c2ccccc2)CCCC1CC(O)c1ccccc1` (centres undefined) [Lobelanidine hydrochloride], 0.
For the compound `CNC(=O)Oc1ccc2c(c1)[C@]1(C)CCN(C)O[C@@H]1N2C` [Geneserine], the phenotypically active is 0.
In the case of `COc1ccc(C(=O)OC2C[C@H]3CC[C@H](C2)N3C)cc1OC` (some centres undefined) [Convolamine hydrochloride], the phenotypically active was 0.
